# Reference: PubChem BioAssay (NCATS)
# Where “and” joins values, the source holds several entries; their conditions need not be identical. Equal entries are not always repeated. Results filed as inconclusive are left out. A call without a number means that no potency is given here. A number with no mark means an inactive call. Calls of active or inactive are those of the source. Unless noted, the call rests on the fitted dose curve; in most records, active means well fitted curve in the direction sought with a large enough effect; inconclusive means small, poorly fitted or top-dose-only effect, or another doubt; inactive means no such curve, though single readings can be large; an effect the other way counts as inactive or inconclusive.
# Tests used:
# [1] = Primary qHTS for inhibitors of La Crosse Virus (LACV) - induced cell death in SH-SY5Y cells (AID 1508616);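 further: top concentration of the series differs between compounds; higher means more rescue of cells from virus-induced death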
# Procedure, shortened: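 SH-SY5Y, 6000 cells/well; cpd via pin tool in DMSO; LACV 0.01 MOI; 6 d 37C 5% CO2; ATPLite, 5 min RT; luminescence normalized to ±virus DMSO controls.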
# [2] = target: Calcium and integrin-binding protein 1 (Homo sapiens) (UniProt Q99828); assay: Primary qHTS for Identification of Calcium Integrin Binding Protein 1 (CIB1) Competitor (AID 1508620); further: potency means the concentration at half of the fitted maximal effect
# Sequence of Calcium and integrin-binding protein 1 (Homo sapiens) (Q99828 whole entry, looked up): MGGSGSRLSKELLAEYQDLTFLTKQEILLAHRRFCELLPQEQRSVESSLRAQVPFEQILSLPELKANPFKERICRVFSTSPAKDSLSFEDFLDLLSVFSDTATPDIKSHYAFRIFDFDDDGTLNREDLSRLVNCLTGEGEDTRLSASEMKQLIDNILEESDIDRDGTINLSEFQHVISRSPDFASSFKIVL
# Procedure, shortened: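 Fluorescence polarization competition: GST-tagged CIB1 (1 uM final) preincubated with compound 15 min at room temperature, then FITC-labelled alphaIIb peptide (100 nM final) added. After 15 min at room temperature, polarization read at Ex 480/Em 540.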
# [3] = Counterscreen qHTS for small molecule stabilizers of the endoplasmic reticulum resident proteome: GLuc-NoTag assay (AID 1508627); further: series mostly up to about 76 µM
# Procedure, shortened: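 Counterscreen line: SH-SY5Y-GLuc-NoTag. Seed, 5 h; compound, 19 h; thapsigargin 100 nM, 4 h; 37C/5% CO2. Readout: secreted GLuc luminescence, coelenterazine 0.07x final, no lysis.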
# [4] = Confirmatory qHTS for small molecule stabilizers of the endoplasmic reticulum resident proteome: Secreted ER Calcium Modulated Protein (SERCaMP) assay (AID 1508628); further: nearly all actives have a fitted effect of over 40% in size; further: potency means the concentration at half of the fitted maximal effect
# Procedure, shortened: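 Reporter secretion upon ER calcium depletion (100 nM thapsigargin, 4 h, 37C) is measured as medium luminescence with coelenterazine, after 16 h compound pretreatment of SH-SY5Y-GLuc-SERCaMP cells; primary at three concentrations up to 38.3 uM, follow-up at 11 (up to 76.6 uM).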
# [5] = Cell Viability qHTS for small molecule stabilizers of the endoplasmic reticulum resident proteome (AID 1508629); settings: cell viability counter-screen, 100 nM thapsigargin for final 4 h;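 further: human SH-SY5Y neuroblastoma cells carrying the GLuc-SERCaMP reporter; compound exposure about 46 h in total before the viability read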
# [6] = A High-Content qHTS Against Drug Library for the Identification of Small Molecules that Inhibit DYT1 Early Onset Primary Dystonia-Associated Cell Pathology (AID 1645839; calls by dose curve; further: potency means the concentration at half of the fitted maximal effect)
# Procedure, shortened: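 Cells were seeded and left for 24 h, then dosed with compound alongside tetracycline induction of mutant EGFP-TorsinA. They were incubated for 48 h, fixed in 4% paraformaldehyde, permeabilized and imaged for mislocalization (%pathology) and cell count.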
# [7] = Primary qHTS for small molecule stabilizers of the endoplasmic reticulum resident proteome: Secreted ER Calcium Modulated Protein (SERCaMP) assay (AID 1508630)
# Procedure, shortened: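 The SH-SY5Y reporter protocol was run at 3 concentrations up to 38.3 uM (primary) or 11 concentrations (follow-up): 16 h compound, 100 nM thapsigargin for 4 h, then extracellular luciferase luminescence.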
structure (smiles),measurement,setting,value
O=C(NO)c1ccccc1,outcome,[1],inactive
same,Potency,[2],inactive
same,Potency,[3],inactive
same,Potency,[4],inactive
same,max response,[5],2.69%
same,Potency,[6],inactive
O=C1Nc2ccccc2C1(c1ccc(O)cc1)c1ccc(O)cc1,outcome,[1],inactive
same,Potency,[2],inactive
CC(C)(c1ccc(O)cc1)c1ccc(O)cc1,outcome,[1],inactive
same,Potency,[2],inactive
same,Potency,[3],inactive
same,Potency,[4],89.1 µM (active) and 44.7 µM (active) and 50.1 µM (active)
same,Potency,[6],31.6 µM (active)
CCCCCCCCCCCCCCCC[N+](C)(C)Cc1ccccc1,outcome,[1],inactive
same,Potency,[2],inactive
same,Potency,[7],inactive
C[C@H]1NCc2cc(-c3ccc4c(=O)c(C(=O)O)cn(C5CC5)c4c3OC(F)F)ccc21,outcome,[1],inactive
same,Potency,[2],inactive
same,Potency,[7],inactive
COc1cc2nc(Cl)nc(N)c2cc1OC,outcome,[1],inactive
same,Potency,[2],inactive
same,Potency,[7],inactive
CCCCCN(CCCOC)C(=O)C(CCC(=O)O)NC(=O)c1ccc(Cl)c(Cl)c1 (stereo unspecified),outcome,[1],inactive
same,Potency,[2],inactive
same,Potency,[7],inactive
CCCCCCCCCCCCCCCCCCNC(=O)OC1CCN(C(=O)OC[C@H](COC(=O)N(Cc2cccc[n+]2CC)C(=O)c2ccccc2OC)OC)CC1,outcome,[1],inactive
same,Potency,[2],inactive
same,Potency,[7],inactive
CCOC(=O)C1=C(C)NC(C)=C(C(=O)OCC)C1c1ccccc1/C=C/C(=O)OC(C)(C)C,outcome,[1],inactive
same,Potency,[2],inactive
same,Potency,[7],inactive
CCN(CC)CCN,outcome,[1],inactive
same,Potency,[2],inactive
same,Potency,[7],inactive
CC(C)=CCC/C(C)=C/CC/C(C)=C/C(=O)OCC(=O)[C@@]1(O)CC[C@H]2[C@@H]3CCC4=CC(=O)C=C[C@]4(C)[C@H]3[C@@H](O)C[C@@]21C,outcome,[1],inactive
same,Potency,[2],inactive
same,Potency,[7],inactive
Cc1cc(O)c2c(O)c3c(O)cccc3cc2c1,outcome,[1],inactive
same,Potency,[2],inactive
same,Potency,[7],inactive
O=C(OCCN1CCOCC1)c1cccnc1Nc1cccc(C(F)(F)F)c1,outcome,[1],inactive
same,Potency,[2],inactive
same,Potency,[7],inactive
CC(C)=CCNc1ncnc2c1ncn2[C@@H]1O[C@H](CO)[C@@H](O)[C@H]1O,outcome,[1],inactive
same,Potency,[2],inactive
same,Potency,[7],inactive
CNC(=O)c1cnn(-c2nc(N)c3ncn([C@@H]4O[C@H](CO)[C@@H](O)[C@H]4O)c3n2)c1,outcome,[1],inactive
same,Potency,[2],inactive
same,Potency,[7],inactive
CCCCCC[C@@H](CCC)C(=O)O,outcome,[1],inactive
same,Potency,[2],inactive
same,Potency,[7],inactive
CC[C@@H]([C@H](C)O)n1ncn(-c2ccc(N3CCN(c4ccc(OC[C@@H]5CO[C@@](Cn6cncn6)(c6ccc(F)cc6F)C5)cc4)CC3)cc2)c1=O,outcome,[1],inactive
same,Potency,[2],inactive
same,Potency,[7],inactive
Nc1ccc2cc3ccc(N)cc3nc2c1,outcome,[1],inactive
same,Potency,[2],2.24 µM (active)
same,Potency,[7],inactive
Cc1cc(OCCOCC[N+](C)(C)Cc2ccccc2)ccc1C(C)(C)CC(C)(C)C,outcome,[1],inactive
same,Potency,[2],inactive
same,Potency,[7],inactive
C[N+](C)(CCOc1ccccc1)Cc1cccs1,outcome,[1],inactive
same,Potency,[2],inactive
same,Potency,[7],inactive
Nc1ccc(C(=O)N2CC3CC(CN(Cc4ccccc4)C3)C2)cc1,outcome,[1],inactive
same,Potency,[2],inactive
same,Potency,[7],inactive
CC(C)(C)CC(=O)OCC(=O)[C@@]1(O)CC[C@H]2[C@@H]3CCC4=CC(=O)C=C[C@]4(C)[C@H]3[C@@H](O)C[C@@]21C,outcome,[1],inactive
same,Potency,[2],inactive
same,Potency,[7],inactive
Cc1ccc(C(=O)Oc2ccc(C(O)CNC(C)(C)C)cc2OC(=O)c2ccc(C)cc2)cc1 (stereo unspecified),outcome,[1],inactive
same,Potency,[2],inactive
same,Potency,[7],inactive
COC(=O)/C=C(/C)N,outcome,[1],inactive
same,Potency,[2],inactive
same,Potency,[7],inactive
O=C(Nc1ccc(Cl)cc1)Nc1ccc(Cl)c(C(F)(F)F)c1,outcome,[1],inactive
same,Potency,[2],inactive
same,Potency,[7],inactive
COc1ccccc1OCC1CNC(=O)O1 (stereo unspecified),outcome,[1],inactive
same,Potency,[2],inactive
same,Potency,[7],inactive
CCCCC(CC)COC(=O)c1ccccc1C(=O)O (stereo unspecified),outcome,[1],inactive
same,Potency,[2],inactive
same,Potency,[7],inactive
CC1CCCCN1CCCOC(=O)c1ccc(OC2CCCCC2)cc1 (stereo unspecified),outcome,[1],inactive
same,Potency,[2],inactive
same,Potency,[7],inactive
COC(=O)C1=C(C)NC(COC(N)=O)=C(C(=O)OC(C)C)C1c1cccc(Cl)c1Cl (stereo unspecified),outcome,[1],inactive
same,Potency,[2],inactive
same,Potency,[7],inactive
CCCc1ncc(C(=O)O)s1,outcome,[1],inactive
same,Potency,[2],inactive
same,Potency,[7],inactive
CCOC(=O)C(=O)CCCCCCl,outcome,[1],inactive
same,Potency,[2],inactive
same,Potency,[7],inactive
CCCC(=O)O[C@]1(C(=O)COC(=O)CC)CC[C@H]2[C@@H]3CCC4=CC(=O)CC[C@]4(C)[C@H]3[C@@H](O)C[C@@]21C,outcome,[1],inactive
same,Potency,[2],inactive
same,Potency,[7],inactive
CC(C)(C)c1nnc(NS(=O)(=O)c2ccccc2)s1,outcome,[1],inactive
same,Potency,[2],inactive
same,Potency,[7],inactive
Nc1c[n+](N2CCOCC2)no1,outcome,[1],inactive
same,Potency,[2],inactive
same,Potency,[7],inactive
CCC(CN)=C(c1ccccc1)c1ccccc1,outcome,[1],inactive
same,Potency,[2],inactive
same,Potency,[7],inactive
CCCCCOc1ccc(C2SC(=O)NC2=O)cc1OCC (stereo unspecified),outcome,[1],inactive
same,Potency,[2],inactive
same,Potency,[7],inactive
CCCCC(CC)CNC(=O)CC(C)OC(=O)CCC(=O)O (stereo unspecified),outcome,[1],inactive
same,Potency,[2],inactive
same,Potency,[7],inactive
COc1ccc(OC(=O)N(CC(=O)O)Cc2ccc(OCCc3nc(-c4ccccc4)oc3C)cc2)cc1,outcome,[1],inactive
same,Potency,[2],inactive
same,Potency,[7],inactive
Cc1cc(=O)oc2cc(O[C@@H]3SC[C@@H](O)[C@H](O)[C@H]3O)ccc12,outcome,[1],inactive
same,Potency,[2],inactive
same,Potency,[7],inactive
